Laboratory results: PubChem BioAssay (NCI)
The panel holds about 83,000 compounds, 20% with a hit somewhere; the sample as a whole holds those more often.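 Single-dose data. Exposure time 48 hours. Values below 10 considered active.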 The source made the active and inactive calls.

What follows are molecules tested on TK-10 renal (assay: NCI-60 one-dose screen, 48 h (100 = growth as untreated, 0 = no growth, -100 = all killed)). Settings: 10 µM unless noted.

Row | SMILES | growth
1 | COc1cc(-c2nn(-c3cccc(NC(=O)Nc4cc(C(F)(F)F)cc(C(F)(F)F)c4)c3)cc2-c2ccncc2)ccc1Cl | -26.7% (active)
2 | COc1ccc(C(=O)c2cc(OC)c3c(c2)OCO3)cc1O | 66% (inactive)
3 | CCOC(=O)NNC(=S)Nc1ccccc1 | 111% (inactive)
4 | N#Cc1c(-c2ccccc2)nc(SCC(=O)N2CCN(c3ccccc3)CC2)[nH]c1=O | 145% (inactive)
5 | Cc1cc(C(C)(C)C)ccc1S | 107% (inactive)
6 | CCOC(=O)C1=C(C)NC(C)=C(C(=O)OCC)C1(C)C | 109% (inactive)
7 | COc1ccc(CNCCCN2C(=O)c3ccc4c5c(ccc(c35)C2=O)C(=O)N(CCCNCCCCNCCCN)C4=O)c(OC)c1OC | 25.7% (inactive)
8 | NNc1cccc(/C=C/c2ccccc2)cc1=O | 70.7% (inactive)
9 | O=C(Nc1ccncc1)C(=O)c1cn(S(=O)(=O)c2ccc(Br)cc2)c2ccccc12 | 98.2% (inactive)
10 | O=C(/C=C/c1cc(-c2ccc3c(c2)OCO3)n[nH]1)c1ccc2c(c1)OCO2 | 106% (inactive)
11 | CCCOC(=O)n1cccc1 | 110% (inactive)
12 | CCN(CC)c1ccc(CNc2ccnc3ccccc23)cc1 | 60% (inactive)
13 | COc1cccc(-c2cc3c(O)cc(C#N)cc3[nH]2)c1 | 97.9% (inactive)
14 | C=C(C)[C@@H]1CC[C@]2(C(=O)N3CCNCC3)CC[C@]3(C)[C@H](CC[C@@H]4[C@@]5(C)C/C(=C/c6ccncc6)C(=O)C(C)(C)[C@@H]5CC[C@]43C)[C@@H]12 | 102% (inactive)
15 | Fc1ccccc1-c1nc(-c2nc3cc(Cl)c(Cl)cc3[nH]2)c2ccccn12 | 76.5% (inactive)
16 | O=[N+]([O-])c1cc(Cl)c2[nH]c3c(Cl)cc([N+](=O)[O-])cc3c2c1 | -23.1% (active)
17 | COc1cc(-c2nn(C(=O)NS(=O)(=O)c3ccccc3)cc2-c2ccncc2)ccc1Cl | 83% (inactive)
18 | COc1cc(NCCCCCN)c2ncccc2c1 | 119% (inactive)

Row | SMILES | growth
19 | NC(=N\N=C/c1ccc(O)cc1)/C(N)=N\N=C/c1ccc(O)cc1 | 83.4% (inactive)
20 | Cn1c(=O)c2[nH]c(C3CC=CCC3)nc2n(C)c1=O (stereo not given) | 112% (inactive)
21 | O=C(/C=C/c1ccccc1)c1cccc(O)c1 | 109% (inactive)
22 | C=C[C@@H]1C[C@H](O)Cc2cc(F)ccc2N1 | 97.7% (inactive)
23 | O=C(O)Cc1cccc(=O)c(O)c1C(=O)O | 108% (inactive)
24 | O=C(O)COc1ccc(-c2cssc2=S)cc1 | 93.9% (inactive)
25 | c1ccc(-c2nnc(-c3ccccn3)s2)nc1 | 123% (inactive)
26 | CC(C)CC1NC(C)(C)CO1 (stereo not given) | 96.4% (inactive)
27 | CC(C)(C)N1CCC1C(N)=O (stereo not given) | 91.8% (inactive)
28 | COc1ccc(-c2cnnn2-c2nonc2-n2cccc2)cc1OC | 69.6% (inactive)
29 | CCCCN(CCCC)C(=N)c1ccnc2ccccc12 | 105% (inactive)
30 | O=S(=O)(NCCNc1nccc(-c2c(-c3cccc(O)c3)nc3sccn23)n1)c1ccc(F)cc1 | 108% (inactive)
31 | COc1cc(-c2nn(-c3cccc(NC(=O)c4cccc(C(F)(F)F)c4)c3)cc2-c2ccncc2)ccc1Cl | 8.08% (active)
32 | Cc1ccc(Cc2c(C=O)nc(N)[nH]c2=O)c2ccccc12 | 112% (inactive)
33 | Cn1cnc2c(N3CCN(C(=O)OCc4ccc5c(Cl)cc(Cl)c(O)c5n4)CC3)nc(Cl)nc21 | 96% (inactive)
34 | COc1ccc(-c2c(N)n[nH]c2-c2cc(OC)c3c(c2)OCCO3)cc1 | 71.3% (inactive)
35 | COc1ccc(C2=C(c3cc(OC)c(OC)c(OC)c3)C(=O)CC2)cc1 | 60.6% (inactive)
